For test [1], the target named is T1, Aspartate--tRNA(Asp/Asn) ligase (Mycobacterium tuberculosis (strain ATCC 25618 / H37Rv)) (UniProt P9WFW3). Note: in the data most compounds retested in dose-response had high values.
T1 sequence (whole entry): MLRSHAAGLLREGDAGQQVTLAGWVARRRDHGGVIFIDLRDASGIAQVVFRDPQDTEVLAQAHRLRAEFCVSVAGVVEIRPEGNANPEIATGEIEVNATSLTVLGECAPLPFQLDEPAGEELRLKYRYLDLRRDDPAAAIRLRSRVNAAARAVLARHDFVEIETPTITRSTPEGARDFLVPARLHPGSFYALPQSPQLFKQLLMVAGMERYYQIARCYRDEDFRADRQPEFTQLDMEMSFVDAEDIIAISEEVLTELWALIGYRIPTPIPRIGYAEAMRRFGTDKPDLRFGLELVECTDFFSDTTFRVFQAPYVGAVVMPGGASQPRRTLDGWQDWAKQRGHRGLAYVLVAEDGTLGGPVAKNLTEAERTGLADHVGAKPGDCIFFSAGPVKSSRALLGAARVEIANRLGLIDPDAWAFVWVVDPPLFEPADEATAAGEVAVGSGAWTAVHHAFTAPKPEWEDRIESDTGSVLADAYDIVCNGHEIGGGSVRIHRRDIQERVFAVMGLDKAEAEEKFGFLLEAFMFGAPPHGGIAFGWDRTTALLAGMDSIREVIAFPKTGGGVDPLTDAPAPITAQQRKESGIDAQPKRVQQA
The experiment in a line: Assay for Asp RNA synthetase-1 from Mycobacterium tuberculosis. It is filed as functional. Details: scale not given: direction of the effect not stated beside the values. As to conditions: 30 µM.

Test [2] deals with Shiga toxin 2 (Escherichia coli O157:H7) (UniProt P09385+P09386). Put plainly: E. coli 0.157:H7 Shiga Toxin SOP - stx2 screening assay. The class given is functional. Also on record: scale not given: direction of the effect not stated beside the values. As to conditions: 30 µM.

`O=C(CN1CCCC1Cn1cncn1)NCCc1c(F)cccc1F` (centres undefined): the Percent Effect was 1.46% in test [1] and -12.5% in test [2].
Taken in the same sequence, the figures for `O=C(c1cnccn1)N1C[C@@H]2CC[C@H](C1)N(C(=O)Cc1ccsc1)C2` were -3.45% and -38.6%.
For `CCc1ccc(C(=O)O)cc1S(=O)(=O)Nc1ccc(F)c(C#N)c1` the same measures were 4.35% and -1.93%.
For the molecule `CCN1CCN(C(=O)c2cc(C(=O)OC)nn2-c2ccccc2)CC1`, the Percent Effect in test [1] turned out to be 2.94%; in test [2], 26.1%.
Regarding `CCc1[nH]ncc1C(=O)N1CCCC(n2nc(C)nc2C)C1` (centres undefined), the figures for the Percent Effect in test [1] and in test [2] were -1.03% and 12.8%, respectively.
For `COCCCC1(CO)CCCN(CCc2ccccc2)C1` (centres undefined) the same measures were -0.201% and -15.6%.
Take `COc1cc(C)nc(N2CCN(C(=O)CN(C)C3CC3)CC2)n1`: the values for the Percent Effect in test [1] and in test [2] were 0.9% and -33.1%, respectively.
Taken in the same sequence, the figures for `CCc1cc(C(=O)N2CCCC2c2nc(C)c(F)c(O)n2)on1` (centres undefined) were 2.22% and -57%.
Taken in the same sequence, the figures for `CCS(=O)(=O)N(C)C1CCN(C(=O)c2cccc(Cl)c2)CC1` were -0.493% and 14.8%.
Taken in the same sequence, the figures for `CCn1nccc1CNC(=O)C(C)n1cc2c(n1)c(C)nn2C` (centres undefined) were -5.02% and -29.4%.
Regarding `CC(CC#N)NC(=O)c1cc(Br)c2c(c1)OCCO2` (centres undefined), the Percent Effect in test [1] is -8.16%; in test [2] it was -5.44%.
As for `CCCNC(=O)c1cc2c(c3ccccc3n2C)n1C(=O)N(C)C`, the Percent Effect in test [1] is 2.3%; in test [2] it was -2.9%.
With `Cc1ccc(CN(Cc2c[nH]cn2)C2CC(C)(C)NC(C)(C)C2)o1`, the Percent Effect in test [1] is -1.68%; in test [2] it was 7.12%.
For `COc1ncccc1C(=O)NCC1Cc2ccccc2O1` (centres undefined) the same measures were 6.18% and 5.65%.
As to `Cn1ccnc1CN1CCC2(CC(=O)N(c3cccc(F)c3)C2)C1` (centres undefined), the Percent Effect in test [1] was 6.19%; in test [2], -33.1%.
For `Cc1nc(-c2ccsc2)ccc1C(=O)NCCC1CCCO1` (centres undefined) the same measures were 0.767% and -18.3%.
For `O=C(O)c1nnn(-c2ccc(F)c(F)c2)c1-c1ccncc1` the same measures were 2.4% and -13%.

The record behind these values is ChEMBL document CHEMBL3988442, “University of Dundee, Small-Polar-MMV Screening Library” (2021).
